The panel holds about 83,000 compounds, 20% with a hit somewhere; the sample as a whole holds those more often.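 Each cell line was grown in a 96-well plate and treated with one concentration of compound for 48 hours. Values below 10 were considered active.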 Activity calls are given as the source filed them.
tested on: SN12C renal; assay: NCI-60 one-dose screen, 48 h (100 = growth as untreated, 0 = no growth, -100 = all killed); conditions: 10 µM unless noted

SMILES	growth
O=C1Nc2ccccc2/C1=C\c1cccc(/C=C2/C(=O)Nc3ccccc32)n1	8.35% (active)
COc1ccc(/C=N/NC(=O)c2cccc3cc[nH]c23)cc1O	53.9% (inactive)
CCN1C(=O)N(CC)C2C1NN=c1s/c(=C3\C(=O)Nc4ccccc43)c(=O)n12 (stereo not drawn)	34% (inactive)
CC(C)(O)C1CCCN1C(=O)c1ccccc1I (stereo not drawn)	95% (inactive)
O=C1NC(=S)NC(=O)C1=Cc1cccc(C=C2C(=O)NC(=S)NC2=O)c1	95.3% (inactive)
Cn1c2c(Cl)c(Cl)ccc2c2cc(N)[nH]c(=O)c21	92% (inactive)
COc1ccc(-c2cnnc3c(-c4cccc(C(F)(F)F)c4)cnn23)cc1	49.8% (inactive)
O=C1Nc2c(ccc(Cl)c2Cl)/C1=C/c1ccc([N+](=O)[O-])cc1	126% (inactive)
COc1ccc(-c2nc(SCC(C)C)nc(N/N=C(/C)c3ccc(OC)c(OC)c3)c2C#N)cc1	76.1% (inactive)
NS(=O)(=O)c1cccc(NC(=O)C(=O)C2C(=O)Nc3ccccc32)c1 (stereo not drawn)	99.5% (inactive)
O=S(=O)(c1cccc(NC2=Nc3cccc4cccc2c34)c1)N1CCCC1	72.2% (inactive)
CCOC(=O)c1c(SC)nn(-c2cc(=O)[nH]c3ccc(Br)cc23)c1N	108% (inactive)
CC(=O)c1c[nH]c2ccc(-c3ccnc(Nc4ccc(NC(=O)C5CCCC5)c(CN5CCOCC5)c4)n3)cc12	-8.98% (active)
COc1ccc(/C=C(/c2ccccc2)[N+](=O)[O-])cc1	-38.4% (active)
O=C1Nc2c(ccc(Cl)c2Cl)/C1=C/c1ccccn1	97% (inactive)
CCN(CCNc1cc(OC)cc2cccnc12)CCc1ccccc1	91.3% (inactive)
COc1cc2nc(-c3ccc(C#N)cc3)[nH]c(=O)c2cc1OC	91.7% (inactive)
CCCOc1nc(SCCC)nc2c1cnn2-c1ccccc1	98.7% (inactive)
O=S(=O)(c1ccccc1)N1CCCc2ccccc21	98.9% (inactive)

SMILES	growth
O=C(Nc1ccc(Cl)cc1)Nc1ccc(Cl)c(Cl)c1	6.47% (active)
COc1cc(NCC(O)CN(CC(C)C)C2CCCC2)c2ncccc2c1 (stereo not drawn)	86.4% (inactive)
COc1ccc(Nn2c(SCC(=O)Nc3nc(-c4ccc(Cl)cc4)cs3)nc(C)c2C)cc1	67.2% (inactive)
COc1cccc2c1C(=O)c1c(O)c3c(c(O)c1C2=O)C[C@@](O)(C(=O)CO)C[C@@H]3O[C@H]1C[C@H](N)[C@@H](O)[C@H](C)O1	10% (inactive)
Clc1ccc(N2N=C(c3cccc(Nc4ccncc4)c3)CC2c2ccc3c(c2)OCO3)cc1 (stereo not drawn)	62.6% (inactive)
O=C(N/N=C/c1ccncc1)c1ccccc1Nc1cccc(C(F)(F)F)c1	90.8% (inactive)
COc1ccc(Cc2nc3cc(OC)c(OC)cc3c(=O)[nH]2)cc1	67.9% (inactive)
COc1ccc(-c2c[nH]c(C(=O)O)c2-c2cc(OC)c3c(c2OC)OCO3)cc1	99.9% (inactive)
Clc1ccc(N2N=C(c3cccc(Nc4ccncc4)c3)CC2c2ccccc2)cc1 (stereo not drawn)	86.1% (inactive)
COc1ccc(Cn2nc(-c3cc(OC)c(OC)c(OC)c3)c3c2CCc2cnoc2-3)cc1OC	60.6% (inactive)
COc1cc2nnn3c4ncccc4c(N=O)c3c2cc1OC	81.4% (inactive)
Clc1nc(Cl)c2ncn(CC3(Cn4cnc5c(Cl)nc(Cl)nc54)COC3)c2n1	-86.6% (active)
C(=N\Nc1ncc(-c2cc3cc4c(cc3o2)OCO4)s1)/c1c[nH]c2ccccc12	-12.3% (active)
COc1ccc(-c2nn(Cc3ccccc3)c3c2-c2oncc2CC3)cc1OC	85.8% (inactive)
COc1cc(/C=C/C(=O)c2c(C)oc3nc[nH]c(=O)c23)ccc1O	97.2% (inactive)
CCc1nc(C)cn1C(=O)OCc1nc2nc(Cl)nc(N3CCOCC3)c2[nH]1	-21.3% (active)
O=C(Nc1ccccc1)Oc1ccccc1-c1ccccc1	98.5% (inactive)
COc1ccc(C(O)c2cc3c(N)c(C(=O)Nc4ccccc4)sc3nc2C)cc1 (stereo not drawn)	21.5% (inactive)
CCC(C)N(CCNc1cc(OC)cc2cccnc12)CCC(C)C (stereo not drawn)	93.5% (inactive)
